This is a sample that favours compounds with a hit; in the whole collection about 4.1% have one here.
DAX1 inh-1: DAX1 (NR0B1) inhibitors on StAR promoter, primary screen, cell-based, luminescence, SF-1 (NR5A1), full-length DAX-1 | HEK293T StAR-luciferase reporter, SF-1/DAX-1 repression relief | inhibition, % at 6.8 µM | hit rate 1.1% among 370,000;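 active = inhibition above the mean over all tested compounds plus 3 SD, cut at about 3.6% in these data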;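 also: higher inhibition means more luminescence from relief of DAX-1 repression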
hgDAF12 agonist: H. glycines DAF-12 receptor agonists, primary screen, cell-based, luminescence, HEK293, GAL4 fusion, UAS-luciferase. Nuclear hormone receptor DAF-12 (Heterodera glycines), GAL4 fusion. HEK293 GAL4-hgDAF12 UAS-luciferase reporter, agonist luminescence; normalized to butyrate control. activation, % at 6.8 µM. hit rate 1.8% among 370,000. AID 687014, 2013;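 active = activation above a cutoff set at the mean of all screened compounds plus 3 SD, cut at about 10% in these data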
ssDAF12 agonist: S. stercoralis DAF-12 nuclear receptor activators, primary screen, cell-based, luminescence, HEK293, GRIP1 co-expression, lit1-tk-luc | AID 652126, 2013 | hit rate 1% among 370,000 | HEK293 ssDAF-12/GRIP1 lit1-tk-luc reporter; % of 3 µM dafachronic acid response | activation, % at 6.8 µM;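 active = activation above the mean over all tested compounds plus 3 SD, cut at about 0.9% in these data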
DAX1 inh-2: DAX1 (NR0B1) inhibitors, primary screen, cell-based, HEK293, Gal4-DAX1, luciferase luminescence; Nuclear receptor subfamily 0 group B member 1 (Homo sapiens), P51843; AID 504766, 2011; HEK293 Gal4-DAX1 luciferase reporter; hit rate 0.99% among 340,000; inhibition, % at 6.75 µM;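 active = inhibition above the mean over all tested compounds plus 3 SD, cut at about 4.2% in these data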;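 also: inhibition shows as a rise in luminescence from relieved DAX1 repression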
Target sequence (P51843 207-470 limits assumed): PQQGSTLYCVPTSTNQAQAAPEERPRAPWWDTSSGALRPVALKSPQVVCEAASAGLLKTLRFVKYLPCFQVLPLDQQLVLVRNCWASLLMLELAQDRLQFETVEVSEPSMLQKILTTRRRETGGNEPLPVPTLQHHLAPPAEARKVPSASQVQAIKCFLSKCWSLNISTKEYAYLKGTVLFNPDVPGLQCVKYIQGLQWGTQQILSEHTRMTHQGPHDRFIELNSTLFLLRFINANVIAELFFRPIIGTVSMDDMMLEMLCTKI
hcDAF-12 act: H. contortus DAF-12 nuclear receptor activators, primary screen, cell-based, luminescence, HEK293, lit1-tk-luc reporter | HEK293 hcDAF-12 lit1-tk-luc reporter; 0% DMSO, 100% Δ7-dafachronic acid | activation, % at 6.8 µM | hit rate 1.4% among 370,000;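 active = activation above the mean of all tested compounds plus 3 SD, cut at about 5.5% in these data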
hgDAF12 conf: H. glycines DAF-12 receptor agonists, confirmation, cell-based, luminescence, HEK293, GAL4-LBD fusion. shares compounds with hgDAF12 agonist. HEK293 GAL4-hgDAF12 luciferase reporter, agonist mode; percent of butyrate response. activation, % at 6.8 µM. hit rate 80% among 3,300. AID 743050, 2013;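 active = mean activation over triplicate wells above the hit cutoff derived from the earlier primary screen, cut at about 11% in these data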
LXRb DAF12 ctr: LXR agonists, Gal4 luciferase reporter, confirmation, counter-screen for hgDAF-12 agonist project, cell-based, luminescence, HEK293, H. glycines campaign; shares compounds with hgDAF12 agonist; 24 h; activation, % at 6.8 µM; 3,300 tested, under 10 active;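 active = mean activation of the triplicate above a set limit carried over from the primary screen, none filed active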
Numbers stand for hits; i = inactive; nt = not tested or not shown.

SMILES	DAX1 inh-1	hgDAF12 agonist	ssDAF12 agonist	DAX1 inh-2	hcDAF-12 act	hgDAF12 conf	LXRb DAF12 ctr
Cc1nc(NC(=O)c2ccccc2O)sc1C	i	i	i	i	i	nt	nt
COc1ccc(/C(C)=N\NC(=O)c2ccco2)cc1	i	23.6	i	nt	i	i	i
CC(c1ccccc1)n1cc(C(=O)N2CCCC2)nn1 (stereo unspecified)	i	i	i	nt	i	nt	nt
Cc1ccc(NC(=O)c2ccc(CSc3nnc(C)s3)cc2)cc1	i	16.1	i	i	i	13.8	i
Cc1oc(-c2ccc(-c3ccccc3)cc2)nc1CN1CCN(CC(=O)N(C)C)CC1	i	15	i	i	6.5	14	i
Cc1cccc(NC(=O)[C@H]2CC(=O)O[C@@H]2c2ccccc2)c1C	i	i	i	nt	i	nt	nt
O=C(CSc1nnc(-c2cnccn2)n1-c1ccccc1)c1ccccc1Br	i	i	i	nt	i	nt	nt
C/C(=N\NC(=O)c1ccncc1)c1cccs1	i	i	i	i	i	nt	nt
COc1ccc(/C=C/c2nc(-c3ccccc3O)n(-c3ccccc3)n2)cc1	i	i	i	i	i	nt	nt
O=C1/C(=C/c2ccc(O)cc2)COc2ccccc21	i	15	i	i	i	12	i
Clc1ccccc1N1CCN(Cc2c[nH]c3ccccc23)CC1	i	i	i	i	i	nt	nt
C#CCNC(=O)C[C@H]1C[C@@]2(C(=O)OC)C(=C[C@H](C(C)C)O[C@@H]2C2CC2)N(CCCCCCCC)C1=O	i	13.6	i	nt	i	i	i
CCCc1ccc(-c2cc(NC(=O)Cc3c[nH]c4ccccc34)ccc2Nc2cccnc2)cc1	i	i	i	nt	i	nt	nt
CC1(NC(=O)Nc2ccccc2)CCS(=O)(=O)C1 (stereo unspecified)	i	i	i	nt	i	nt	nt
COc1cccc(C(=O)N2CCC[C@@H]2C(=O)N2CCC[C@H]2C(=O)NCc2ccccc2)c1	i	i	i	nt	i	nt	nt
Cc1ccccc1C(=O)Nc1ccc(Br)cn1	i	14	i	i	i	16	i
COc1ccc(C=Cc2ccc3ccccc3n2)c(OC)c1	i	i	i	i	i	nt	nt
CC(C)(C)N(Cc1cn(Cc2ccccc2)nn1)S(=O)(=O)c1ccc(N2CCCC2)cc1Br	i	i	i	nt	i	nt	nt
Cc1ccc(NC2=Nc3ccccc3CC2)cc1	i	14	i	i	6.3	17	i
C=CCn1c(SCC(N)=O)nc2scc(-c3ccc(C)o3)c2c1=O	i	20	i	i	5.6	17	i
O=C(NCCCn1ccnc1)c1cc2ccccc2oc1=O	i	i	i	i	i	nt	nt
C[C@H](O)[C@@H]1CN2CCc3c([nH]c4c(-c5ccccc5)cccc34)[C@@H]2C[C@@H]1N(C)C(=O)NC1CCCCC1	i	i	i	nt	i	nt	nt
C=CCN1C(=O)[C@]2(OCCC=C[C@H]2C)c2cc(OC)ccc21	i	i	i	nt	i	nt	nt
Cc1cccc(C(=O)Nc2sc3c(c2C#N)CCCCC3)c1	i	15	i	i	i	17	i
CCOC(=O)C1CCN(C(=O)C(C)(C)NC(=O)Nc2ccc3c(c2)CCC3)CC1	nt	i	i	nt	i	nt	nt
CCOC(=O)c1sc(NC(=O)c2cccs2)cc1C	i	14.6	i	i	i	14.2	i

Source: PubChem
